From publication PMC12136788
The full ranking holds about 24,000 sequences; the median of “enrichment r” is about 0.99, and the highest 2% start at about 3.7. The entries come from a sample that favours the highest values as a whole.

T1: UNK ZnF1-3 (human, UniProt Q9C0B0 31-174)
T1 sequence: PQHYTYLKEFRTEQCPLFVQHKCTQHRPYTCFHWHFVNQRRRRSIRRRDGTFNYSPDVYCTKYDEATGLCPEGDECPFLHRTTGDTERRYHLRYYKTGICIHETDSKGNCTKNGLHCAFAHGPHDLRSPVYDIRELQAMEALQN

B1: 32462045_32462714_1507_3pUTR_ENSMUSG00000027668_ENSMUST00000091257|mouse|control|control (ssRNA)
RNA: GGGAGUUCUACAGUCCGACGAUCACUCUUAUACACUUUCAGUACACUGGGGGUAGGAUGAAACUCAGAACAAAACUCAUCAACCAAAACAGAUAGUCGACAAAUUUCAUCUGUCAUUGCACAAGAAACCUUGUUUGCCACCUCCAACAGAGGAUUGAGCAUCA
B2: 7395510_7396407_2237_ncRNA_ENSMUSG00000031153_ENSMUST00000132456|mouse|control|control (ssRNA)
RNA: GGGAGUUCUACAGUCCGACGAUCAUGUUCUGCAGCUUCUUGUUCAUUUCUCGAAGGUUCUCAUCGCCUGGCUUCACUAGGUCUCUCAGGACACUGCCCAGCCCACUUCGGUCUGUGUGGCCUGCUGCCACAGACACAUCAAUCCAACAGAGGAUUGAGCAUCA
B3: chr9:14812383:14812384:-_ENSMUSG00000031934_ENSMUST00000164273|mus_mus|mus_mus_mus_hu_True|28_28 (ssRNA)
RNA: GGGAGUUCUACAGUCCGACGAUCAUAGCCCAGGUAGAUACACGCUAACAGUAUAAUGAUGAGUGUCAGCAGGCGGCAGCUAAUGUACUUGAUGAUUAAAUUAUUAGAGUUCUUUUUUGUCUUCAAGUACUGCUCCACAAUUGGCAACAGAGGAUUGAGCAUCA
B4: chr11:54532911:54532912:-_ENSMUSG00000052298_ENSMUST00000064104|mus_hu|FALSE|FALSE (ssRNA)
RNA: GGGAGUUCUACAGUCCGACGAUCGGGUCGGCAGUGAAAAGAAAAAUGUUUAAAAUAGAAAAAAAAAACUGCAAAAUGGUGUUAGCAUUCACAAAAAAGAUCAUGCGAAGAUCAGAUCCAUACUGAUUAAACAUUGAAAAUUCACAACAGAGGAUUGAGCAUCA
B5: chr13:51246309:51246310:+_ENSMUSG00000021395_ENSMUST00000095797|mus_hu|FALSE|FALSE (ssRNA)
RNA: GGGAGUUCUACAGUCCGACGAUCCCCACAGUGAAGCACGAGGGACAGAGCGACUGCAGCUGUGGACAGAAAACUGAGGUACUGUGUUUACAUGGUGAGUGGUCGUUACCAUCCAACAGCACAAGGCACAAAAAAUGGGCAUCACAACAGAGGAUUGAGCAUCA
B6: chr5:144471560:144471561:-_ENSMUSG00000051306_ENSMUST00000053287|mus_hu|FALSE|FALSE (ssRNA)
RNA: GGGAGUUCUACAGUCCGACGAUCGAGACUCCAGUAUCAGUGAAGACAAGAGACGCUGUAUCAAAAAGUGUUGUGUAAUAGAAACAUACUGUCGGCUUUACAAAUCAUGUCUGGGUUAUACAUUCAUAAUGUAAAUACUCAUCACAACAGAGGAUUGAGCAUCA

molecular target: T1, UNK ZnF1-3; assay: nsRBNS (natural sequence RNA bind-n-seq); RBNS binding buffer (assumed for nsRBNS): 25 mM Tris pH 7.5, 150 mM KCl, 3 mM MgCl2, 0.01% Triton X-100, 500 ug/ml BSA, 20 U/ml SUPERase-In, 4 C; UNK is unkempt and MSI1 is Musashi-1; names of the RNAs are library labels; protein concentration not given here; high values mean tight binding

Compared with B1, B2 is lower in binding signal: 1.52 enrichment R for the first, 0.526 enrichment R for the second.

Compared with B3, B4 is higher in binding signal: 1.74 enrichment R for the first, 4.5 enrichment R for the second.

Going from B5 to B6, the binding signal falls from 1.39 enrichment R to 1.01 enrichment R.
